The text below walks through data of PubChem BioAssay AID504634 (The Scripps Research Institute Molecular Screening Center, 2011).

SMILES strings stand for the structures. Hit rate of the full screen: of about 340,000 compounds, about 280 (0.082%) were called active. Cut-off read from the data, not from the text of the source: active = inhibition mostly above about 23% (no sharp cut-off); inactive = mostly below about 18%. For the sample, actives were picked, then their nearest neighbours and some compounds at random.

Chain of 5-hydroxytryptamine receptor 5A (Homo sapiens) (P47898 whole entry, looked up): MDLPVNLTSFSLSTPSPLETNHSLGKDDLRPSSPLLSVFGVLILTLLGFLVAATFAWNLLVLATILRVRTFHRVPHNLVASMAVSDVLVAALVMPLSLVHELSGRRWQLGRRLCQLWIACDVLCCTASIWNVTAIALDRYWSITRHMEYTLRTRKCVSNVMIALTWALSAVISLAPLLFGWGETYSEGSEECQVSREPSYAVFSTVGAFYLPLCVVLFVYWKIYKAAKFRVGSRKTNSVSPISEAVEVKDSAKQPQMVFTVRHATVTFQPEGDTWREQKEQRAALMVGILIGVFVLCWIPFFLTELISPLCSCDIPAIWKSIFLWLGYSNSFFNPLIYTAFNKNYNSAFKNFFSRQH

This assay concerns the target 5-hydroxytryptamine receptor 5A (Homo sapiens) (UniProt P47898). As to the kind of experiment: HTR5A inverse agonists in luminescence cell assay, primary screen, counter-screen for OPRM1-OPRD1 heterodimer inverse agonist project, full-deck HTS (AID 504634).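 Note: 0% = cells with DMSO and 100% = no-cell wells with DMSO.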 As to conditions: HTR5A cell line, inverse agonism, at 9.3 µM, hits give high values.
On to `COCCn1c(SCC(=O)Nc2ccc3c(c2)CCC3)nc2ccccc2c1=O`, for which the inhibition is 4.39% (inactive).
The same measure for `OC(COc1ccc2c(c1)CCC2)CN1CCN(c2cccc(Cl)c2)CC1` (stereo not given): -19.1% (inactive).
Turning to `COc1cc(CCC(=O)Nc2ccncc2Cl)cc(OC)c1OC`, the inhibition is 6.7% (inactive).
The same measure for `CCC(C(=O)OC)n1cnc2scc(-c3ccc(C)cc3)c2c1=O` (stereo not given): 18% (inactive).
As for `COc1ccc(/C=N/OCc2ccccc2C#N)c(OC)c1`, the inhibition is -3.2% (inactive).
In the case of `O=c1[nH]nc(Cc2ccccn2)c2ccccc12` it was 34.8% (inactive); in that of `O=C(NNc1cc(Cl)cc(Cl)c1)c1c(F)cccc1Cl`, 5.05% (inactive).
In the case of `Cn1c(N)c(C(=O)COC(=O)c2cnc(Cl)c(Cl)c2)c(=O)n(C)c1=O` it was 13.4% (inactive).
In the case of `COc1ccc(CN2CCCC(C(=O)N3CCCCC3)C2)cc1` (stereo not given) it was -7.55% (inactive); in that of `COc1ccccc1C1=CC(=O)CCC1`, 2.76% (inactive); in that of `C/C=C/C(=O)Nc1ccc(N2CCN(c3ccc(C(F)(F)F)cn3)CC2)nc1`, -13% (inactive).
Regarding `CC(=O)N(O)CCCCCNC(=O)CCC(=O)N(O)CCCCCNC(=O)CCC(=O)N(O)CCCCCNC(=O)CCC(=O)O`, the inhibition is 2.24% (inactive).
As for `C=C1CCN([C@@H](Cc2ccccc2)C(=O)N2CCOCC2)S(=O)(=O)c2ccccc21`, the inhibition is -14.5% (inactive).
The same measure for `CCc1ccc(CCC(=O)Nc2ccc(S(N)(=O)=O)cc2)o1`: -4.51% (inactive); for `Cc1c(CNCCc2ccccc2)c(C(=O)O)c(C)n1-c1ccccc1`: 10.6% (inactive); for `Cc1c(C(=O)NCCN2C(=O)S/C(=C\c3cccs3)C2=O)cccc1[N+](=O)[O-]`: -12.1% (inactive).
The same measure for `COc1ccc2[nH]c3c(c2c1)CCN1C(=O)C(CC(=O)NCCc2ccccn2)C[C@H](C(=O)N2CCOCC2)[C@@]31C` (stereo not given in full): 2.62% (inactive).
As to `Cc1noc(C)c1NC(=O)Nc1ccc2c(c1)C(=O)N([C@H](C)CO)C[C@H](C)[C@@H](CN(C)C(=O)Nc1ccccc1)O2`, the inhibition was -10% (inactive).
In the case of `Cc1cc(NC(=O)CCN2CCN(Cc3ccccc3)CC2)ccc1Br` it was -5.24% (inactive); in that of `Cc1noc(C)c1COc1cccc(C(=O)Nc2cccnc2)c1`, 22.3% (active).
For `CCn1c(=O)n(CC)c2cc(N3CCCC3)c(NC(=O)c3ccccc3Br)cc21`, the inhibition was 10.1% (inactive).
Regarding `Cc1ccccc1-c1n[nH]c(=S)n1/N=C/c1ccc(-c2ccccc2Br)o1`, the inhibition was 4.19% (inactive).
In the case of `Cc1ccc(NC(=O)CSc2nc(=O)n(CCN(C)C)c3c2CCCC3)c(C)c1` it was 8.38% (inactive); in that of `S=C(Nc1ccc(Br)cc1Cl)N1CCC2(CC1)OCCO2`, 2.4% (inactive).
In the case of `O=S(=O)(Nc1ccc(-c2ccc(N3CCOCC3)nn2)cc1)c1cc(Cl)ccc1Cl` it was -25.2% (inactive).
Take `COc1ccc(NS(=O)(=O)c2cc(NC(=O)c3ccc(S(=O)(=O)N(C)C)cc3)ccc2N2CCOCC2)cc1`: the inhibition is 8.03% (inactive).
In the case of `COc1ccc(-c2nnc(SC(=O)N3c4ccccc4Sc4ccccc43)o2)cc1` it was -1.76% (inactive); in that of `COc1ccc(N(CC(=O)NC2CCCCC2)S(=O)(=O)c2c(C)[nH]c(=O)[nH]c2=O)cc1`, 1.68% (inactive).
The same measure for `CCNC(=S)N1CCN(S(=O)(=O)c2ccc(Cl)s2)CC1`: 2.35% (inactive); for `CCNS(=O)(=O)c1ccc(CCC(=O)N2CCN(c3ccc(OC)cc3)CC2)cc1`: 8.47% (inactive); for `CCc1nccn1CCC(=O)N1CCCC(N2CCN(c3ccccc3F)CC2)C1` (stereo not given): 5.46% (inactive).
In the case of `CCc1ccc(NC(=O)CCNS(=O)(=O)c2cccs2)cc1` it was -3.72% (inactive).
For the molecule `Cc1cc(C)cc(C(=O)NC(CC(N)=O)c2ccc(N3CCC(N4CCCCC4)CC3)c([N+](=O)[O-])c2)c1` (stereo not given), the inhibition is -1.31% (inactive).
The same measure for `Cc1cc(OC(=O)c2ccccc2Cl)ccc1N1C(=O)CCC1=O`: 11.2% (inactive).
The same measure for `CCCCCc1c(C)nc(N2CCN(Cc3ccc4c(c3)OCO4)CC2)[nH]c1=O`: -8.1% (inactive); for `CCCS(=O)(=O)N1CCN(C(=O)c2cccs2)CC1`: -3.26% (inactive).
The same measure for `COc1ccc(S(=O)(=O)N2CCc3ccccc32)cc1C(=O)Nc1cc(S(C)(=O)=O)ccc1Cl`: -6.04% (inactive); for `CCCCCCCCc1c(O)nc(-n2[nH]c(C)c(CCO)c2=O)[nH]c1=O`: 23.4% (active); for `CN(C)CCCNC(=S)N1CCN(c2nc(-c3ccccc3)cs2)CC1`: -13.5% (inactive).
As for `CCOC(=O)c1c(C)[nH]c(C)c1S(=O)(=O)NCCCc1ccco1`, the inhibition is 16.2% (inactive).
The same measure for `COC(=O)c1ccc(Sc2ccc(F)cc2)c(N)c1`: -3.93% (inactive); for `CN(C(=O)COC(=O)CCCc1c[nH]c2ccccc12)c1c(N)n(Cc2ccccc2)c(=O)[nH]c1=O`: 20.6% (inactive); for `Cc1nc(N)c(Br)c(C)c1Br`: -6.08% (inactive).
In the case of `CCc1c(SCCC(=O)O)nc2ccccc2c1C` it was -56.3% (inactive); in that of `NS(=O)(=O)c1ccc(CCNC(=O)c2nc(CS(=O)(=O)c3ccc(Cl)cc3)no2)cc1`, -12.4% (inactive).
In the case of `Cc1cc(C)n(-c2ccc3nncn3n2)n1` it was 5.02% (inactive); in that of `CSc1cccc(NC(=O)C2CCCN2S(=O)(=O)c2ccc3c(c2)CCC(=O)N3)c1` (stereo not given), -6.95% (inactive); in that of `Cc1c(CCC(=O)N[C@@H](CC(C)C)C(=O)O)c(=O)oc2c(C)c3oc4c(c3cc12)CCCC4`, 3.6% (inactive).
As for `O=C(CC1C(=O)NCCN1Cc1ccc(-c2ccccc2)cc1)NCc1ccncc1` (stereo not given), the inhibition was -12.3% (inactive).
In the case of `CC(C)OC(=O)Cn1nc(C(F)(F)F)c2c1CCCC2` it was -22% (inactive).
The same measure for `COn1c(=O)c(=O)n(OC)c2ccccc21`: 13.4% (inactive); for `CCn1cc(C(=O)NCCCN2CCCCCC2)c(=O)c2cc(S(=O)(=O)N3CCc4ccccc4C3)ccc21`: -11% (inactive); for `O=C(Cc1ccccn1)c1ccc(O)cc1O`: 12.8% (inactive).
In the case of `CC/C(=C\c1ccc(Cl)cc1)c1ccncc1` it was -7.07% (inactive); in that of `CC(NC(=O)CNC(=O)Cc1cccc2ccccc12)c1ccc(S(N)(=O)=O)cc1` (stereo not given), 2.43% (inactive); in that of `CCCCN(CC)C(=O)c1ccccc1Oc1ccccc1`, 4.41% (inactive).
Take `CCN(CC(=O)Nc1cc(Cl)ccc1C)C(=O)CSCc1ccc(C)cc1`: the inhibition is -29.4% (inactive).
The same measure for `OCCN1CCN(CCO)C1=S`: 12.7% (inactive); for `CCOC(=O)C1CCN(C(=O)Nc2cccc(OC)c2)CC1`: 17.6% (inactive); for `COc1ccc2c(c1)CCC/C2=N\OC(=O)c1ccccc1F`: 0.11% (inactive).
In the case of `CCCC1NC(=O)NC(C)=C1C(=O)OCC` (stereo not given) it was -17.2% (inactive); in that of `COc1ccc(N2C(=O)C(CC(=O)Nc3ccc(F)cc3)N(CCc3cccs3)C2=O)cc1` (stereo not given), 6.13% (inactive); in that of `Cc1cccc(N2CC(C)Cn3c2nc2c3c(=O)n(CC(=O)OCc3ccccc3)c(=O)n2C)c1` (stereo not given), -8.01% (inactive).
In the case of `CCCCN(C(=O)c1cccc(N2C(=O)c3ccccc3C2=O)c1)c1c(N)n(CCCC)c(=O)[nH]c1=O` it was -1.54% (inactive); in that of `NS(=O)(=O)c1ccc(CCNC(=O)c2ccc(Cl)c(S(=O)(=O)N3CCCCCC3)c2)cc1`, -7.96% (inactive); in that of `COc1ccc([C@H]2CC(=O)C=C(c3ccc(CO)cc3)C2)cc1`, 8.13% (inactive).
For `CC(=O)c1cccc(OCc2cc(C(=O)NC(C)Cc3cccnc3)no2)c1` (stereo not given), the inhibition is -3.71% (inactive).
With `O=C(NCCS(=O)(=O)N1CCN(c2ccc(F)cc2)CC1)c1ccc2c(c1)OCO2`, the inhibition is 9.72% (inactive).
`COc1ccc(N/N=C2/CCCCC2=O)cc1`: the inhibition is -17.4% (inactive).
In the case of `CCOC(=O)N1CCC(NC(=O)C(NS(=O)(=O)c2ccc3c(c2)CCN3C(=O)CC)C(C)C)CC1` (stereo not given) it was -32.3% (inactive); in that of `O=C1C(Cc2ccc(O)cc2)NC(=S)N1Cc1ccccc1` (stereo not given), -7.4% (inactive).
In the case of `COc1ccc(CCNC(=O)COc2cc(C)cc3oc(=O)c(C)c(C)c23)cc1OC` it was -41.4% (inactive); in that of `O=C(Nc1ccc2c(c1)C(=O)OC2)Nc1cccc2ccccc12`, -14.2% (inactive); in that of `CC[n+]1cc(C)ccc1/C=C/c1ccc(N(C)C)cc1`, 9.17% (inactive).
The same measure for `CC1(c2nnc(Cc3ccccc3)o2)CC(c2ccccc2F)=NO1` (stereo not given): -30.2% (inactive).
As for `COc1cc(N)c(Cl)cc1C(=O)OCC(=O)c1ccc2c(c1)NC(=O)CO2`, the inhibition is 10.7% (inactive).
The same measure for `COc1cc(N2CCCC2)c(OC)cc1/C=C(/C#N)c1cccc(Br)c1`: 0.8% (inactive).
In the case of `Cc1ccc(S(=O)(=O)C2(S(=O)(=O)c3ccc(C)cc3)CCCC2)cc1` it was -9.41% (inactive); in that of `O=C(/C=C/c1ccc(Cl)c([N+](=O)[O-])c1)c1ccc(O)cc1`, 25.2% (active); in that of `CC(C)(C)c1ccc(S(=O)(=O)N2CCN(C(=O)c3ccc4c(c3)C(=O)N(Cc3ccncc3)C4=O)CC2)cc1`, 5.4% (inactive).
In the case of `O=C(O)c1ccc(-n2nc(-c3ccccc3)c3ccccc3c2=O)cc1` it was 0.76% (inactive).
Take `O=c1ccc2c(-c3ccccc3S(=O)(=O)O)c3ccc(O)c(O)c3oc-2c1O`: the inhibition is 24.5% (active).
Regarding `CN1C(CC(=O)Nc2ccc(Br)cc2)c2ccccc2CC1(C)C` (stereo not given), the inhibition was -2.97% (inactive).
The same measure for `CC(C)Cn1cnc2c1c(=O)n(CC(O)c1ccccc1)c(=O)n2CC(C)C` (stereo not given): -27.9% (inactive); for `COc1cccc(COC(=O)C2CCN(S(=O)(=O)c3cccs3)CC2)c1OC`: -12.6% (inactive).
In the case of `CCn1c(SCC(=O)N(C)C2CCS(=O)(=O)C2)nnc1-c1cccs1` (stereo not given) it was -22.6% (inactive).
As for `CCNc1nc(NCC)nc(N(C)n2cnnc2)n1`, the inhibition was 13% (inactive).
As for `O=C(NC(=S)Nc1cc(C(F)(F)F)ccc1N1CCOCC1)c1ccc(-c2cccc(Cl)c2)o1`, the inhibition was 12.2% (inactive).
In the case of `CC(C)CCNC(=O)CCNS(=O)(=O)c1ccc(Cl)cc1` it was -7.35% (inactive).
In the case of `Cc1cc(-c2ccc(S(=O)(=O)N3CCN(c4cccc(C(F)(F)F)c4)CC3)s2)on1` it was -11.3% (inactive).

The term inhibition denotes the relative decrease from the control value, in per cent.
